Compound activity: PubChem BioAssay, National Center for Advancing Translational Sciences (NCATS)
CtBP-E1A inh – inhibitors of CtBP/E1A interaction | AlphaScreen GST-E1A/His-CtBP binding, 1536-well; stronger effect = lower value | 340,000 compounds, 0.49% hits | activity change, % (no concentration beside the values); in the data active = activity change below about -65%; inconclusive = mostly about -30% to -63%
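In 5 uL wells, 23 nL compound meets equimolar GST-E1A and His-CtBP (5X stock 125 nM each) for 2 h, 37 °C. Beads (5X, 50 ug/mL) then 1 h, 37 °C, dark.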
HP1b chromo inh – inhibitors of HP1-beta chromodomain binding to methylated histone tails. P83916. AlphaScreen HP1-beta / biotin-H3K9me3 peptide binding. Potency, µM (series often up to 114 µM), usual class: inhibitors. 390,000 compounds, 0.56% hits; also: nearly all actives have a fitted effect of over 70% in size
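Compound inhibition of the preformed complex between 50 nM HP1-beta and 50 nM biotinylated H3K9me3 peptide was read by AlphaScreen. Buffer was PBS pH 7.4 with 0.01% Tween-20. Incubations ran 30 min at room temperature, with 10 ug/mL donor/acceptor beads.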
BAZ2B block – blocks human BAZ2B; 360,000 compounds, 4.4% hits; AID 504333; AlphaScreen BAZ2B-H3K14Ac peptide displacement; Q9UIF8; Potency, µM (highest dose often 114 µM), usual class: inhibitors; also: nearly all actives have a fitted effect of over 60% in size
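AlphaScreen displacement: compounds (up to 110uM) incubated 30 min at room temperature with a preformed 50 nM BAZ2B/50 nM biotinylated H3K14Ac peptide complex in PBS pH 7.4 with Tween-20. Donor and acceptor beads at 10 ug/mL final added, 20 min light-protected before reading.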
G9a inh – G9a (human) methyltransferase inhibition; AID 504332; Potency, µM (doses to about 102 µM), usual class: inhibitors; G9a H3K9 monomethylation, AlphaScreen, 2 h; 350,000 compounds, 8.8% hits; Q96KQ7; also: nearly all actives have a fitted effect of over 75% in size
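Chemiluminescent proximity detection of H3K9 monomethylation, read after 10 min bead incubation in the dark. Reaction: 20 nM G9a, 500 nM biotin-H3K9 peptide, 20 uM SAM cofactor, 2 h, room temperature, following 15 min enzyme-compound preincubation.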
Six1-Eya2 blk – blocks human Six1 binding to Eya2. activity change, % (test concentration not listed). 360,000 compounds, 0.56% hits. AlphaScreen GST-Six1/His-Eya2 binding, biochemical; stronger effect = lower value; in the data active = activity change below about -65%; inconclusive = mostly about -30% to -63%
Target sequence (O00167 whole entry, looked up): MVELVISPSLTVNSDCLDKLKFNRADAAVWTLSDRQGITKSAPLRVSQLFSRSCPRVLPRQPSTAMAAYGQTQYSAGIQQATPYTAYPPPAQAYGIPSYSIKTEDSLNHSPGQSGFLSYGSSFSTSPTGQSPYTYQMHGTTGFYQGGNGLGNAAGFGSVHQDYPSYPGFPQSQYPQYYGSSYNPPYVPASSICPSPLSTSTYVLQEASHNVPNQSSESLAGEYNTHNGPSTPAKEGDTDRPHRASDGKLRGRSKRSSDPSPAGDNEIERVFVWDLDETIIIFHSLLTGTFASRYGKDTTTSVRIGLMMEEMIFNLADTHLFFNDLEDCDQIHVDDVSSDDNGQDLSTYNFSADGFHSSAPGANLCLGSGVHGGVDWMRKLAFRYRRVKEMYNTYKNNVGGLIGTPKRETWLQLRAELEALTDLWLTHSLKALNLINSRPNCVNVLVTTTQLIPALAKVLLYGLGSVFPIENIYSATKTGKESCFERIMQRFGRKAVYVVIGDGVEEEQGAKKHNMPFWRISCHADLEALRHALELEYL
Target sequence (Q15475 whole entry, looked up): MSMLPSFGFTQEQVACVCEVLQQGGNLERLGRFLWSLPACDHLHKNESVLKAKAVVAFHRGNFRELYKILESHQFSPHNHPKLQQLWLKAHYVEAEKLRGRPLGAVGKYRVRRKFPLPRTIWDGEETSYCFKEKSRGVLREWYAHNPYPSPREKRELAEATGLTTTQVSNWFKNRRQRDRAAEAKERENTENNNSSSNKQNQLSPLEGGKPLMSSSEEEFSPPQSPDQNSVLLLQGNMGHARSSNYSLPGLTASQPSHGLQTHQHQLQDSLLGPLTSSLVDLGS
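Homogeneous AlphaScreen proximity assay pairing GST-Six1 with His-tagged Eya2 (added as 5X mix: 250 nM and 500 nM) in 50 mM Tris pH 8.0, 300 mM NaCl, 1 mM TCEP. Glutathione donor and nickel acceptor beads; 1 h, 37 °C, dark.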
JMJD2A Tudor – blocks the human JMJD2A Tudor domain; O75164; AlphaScreen JMJD2A-Tudor / H3K4me3 peptide binding; Potency, µM (doses to about 114 µM), most hits filed as inhibitors; 390,000 compounds, 4.4% hits; AID 504339; also: nearly all actives have a fitted effect of over 50% in size
Numbers stand for hits; i = inactive; ? = inconclusive; nt = no result given; [ ] = dose if it differs, or a comment. An excerpt weighted towards active compounds, which were near 10% of everything screened. Unless noted, calls follow the shape of the dose curve; as a rule, active = well fitted inhibition curve with a large enough effect; inconclusive = small, poorly fitted or top-dose-only effect; inactive = no such curve, though single readings can be large or run the other way.

SMILES	CtBP-E1A inh	HP1b chromo inh	BAZ2B block	G9a inh	Six1-Eya2 blk	JMJD2A Tudor
COc1ccc(Cc2nc(=S)[nH][nH]2)cc1Br	i	?	?	i	i	i
COC(=O)Cc1c[nH]c2cccc(OCC(O)CN(Cc3ccc([N+](=O)[O-])cc3)C(C)(C)C)c12 (centres undefined)	i	?	71µM	nt	i	?
CCn1cc(C(=O)O)c(=O)c2cc(S(=O)(=O)N3CCCCCC3)ccc21	i	i	70.8µM	nt	i	i
CCC(C(=O)NC(C)(C)C)N(Cc1ccc(OC)cc1)C(=O)c1snc(C(N)=O)c1N (centres undefined)	i	nt	nt	nt	i	nt
COc1ccc(Cl)cc1NC(=S)N(Cc1ccc(C(=O)O)cc1)Cc1ccc(OC)c(OC)c1	i	i	i	28µM	i	i
O=C(COC(=O)CNC(=O)c1ccccc1F)Nc1nnc(-c2ccccc2)o1	?	i	i	56µM	?	i
COc1ccc(CN2C[C@@H](CO)O[C@@H](n3cnc4c(NCCO)ncnc43)C2)cc1	i	nt	nt	nt	i	nt
CCOC(=O)c1ccc(-n2c(CN(CC)CC)nc3ccc([N+](=O)[O-])cc3c2=O)cc1	i	i	nt	10µM	i	?
Cc1ccc(NC(=O)CN(C)C(=O)c2ccc3[nH]c4c(c3c2)CC(C)CC4)cc1 (centres undefined)	i	?	?	?	i	44.7µM
C=CCn1c(C)cc(-c2csc(NCC)n2)c1C	i	?	40µM	16µM	i	50µM
O=C(O)c1ccccc1-c1ccccc1C(=O)Nc1ccc2c(c1)[nH]c(=O)c1ccccc12	i	i	i	i[0.501 µM]	-72.2	i
CCOC(=O)C1=C(CSc2nc(C)cc(C)c2C#N)OC(N)=C(C#N)C1c1ccccc1 (centres undefined)	i	i	i	nt	i	?
Cc1cc(/C=c2\sc3nc4ccccc4n3c2=O)c(C)n1-c1ccc(C(=O)O)cc1	i	i	?	25µM	i	i
NC(=S)NNc1cc(Cl)cc(Cl)c1	i	i	i	?	i	35µM
O=C(c1cccc(S(=O)(=O)N2CCc3ccccc3C2)c1)N1CCN(c2ccc(O)cc2)CC1	i	?	?	2.51µM	i	?
Cc1ccc(Nc2nc(-c3c(C)nc4ccccn34)cs2)cc1	i	i	i	?	i	?
Cc1cc2oc(=O)c(CC(=O)O)c(C)c2c2occ(-c3ccccc3)c12	nt	i	i	i	nt	i
CN(C)c1ccc(-c2ccnc3c2CC(C)(C(=O)NCC2CC2)O3)cc1 (centres undefined)	i	nt	nt	nt	i	nt
Cc1ccc(Oc2ccc(NC(=O)C3=CC=CN4CCS(=O)(=O)N=C34)cc2)cc1	i	i	i	i[12.7 µM]	i	i
Cc1ccc(S(=O)(=O)c2ccc(NN)cc2)cc1	i	i	i	8.91µM	i	i
C=CCC(C)(NCc1ccccc1)c1ccco1 (centres undefined)	i	?	50.1µM	12.6µM	i	2µM
CCN(CC)C(=O)c1sc2nc(-c3cccs3)cc(-c3ccc(Cl)cc3)c2c1N	i	i	i	i	i	i
Cc1ccc2c(c1)/C(=C/c1ccc(F)cc1)C(=O)N2	nt	i	i	i	i	?
O=c1[nH][nH]cc1C=Nc1cc(Cl)ccc1O	nt	i	14.1µM	?	i	79.4µM
COC(=O)c1ccc(C(=O)OC)c(NC(=O)c2ccc(-c3ccccc3)s2)c1	nt	i	i	i	nt	i
SMILES	CtBP-E1A inh	HP1b chromo inh	BAZ2B block	G9a inh	Six1-Eya2 blk	JMJD2A Tudor
O=C(NCCc1ccccc1)C(=O)Nc1nccs1	i	i	i	?	i	i
Cc1nc(SCC(=O)c2cc(C)n(C3CC3)c2C)c2ccccc2n1	i	nt	nt	nt	i	nt
Cc1ccc2nc(N(CCCN(C)C)C(=O)c3ccc4ncsc4c3)sc2c1	i	i	?	14µM	i	40µM
CCOC(=O)c1[nH]c(C)c(C(=O)N2CCN(c3ccccc3)CC2)c1C	i	i	?	i[2.33 µM]	i	i
CC(C)OCCCN1C(=O)c2[nH]nc(-c3ccccc3O)c2C1c1ccc(OCc2ccccc2)cc1 (centres undefined)	nt	i	i	i	nt	?
S=c1[nH]nc(-c2ccco2)n1-c1ccccc1Cl	i	i	i	?	i	5µM
Cc1ccccc1CSCCNC(=O)CN(c1ccccc1)S(=O)(=O)N(C)C	nt	i	i	i	nt	44.7µM
CC(=O)Nc1ccc2c(COC(=O)CC3Sc4ccccc4NC3=O)cc(=O)oc2c1 (centres undefined)	i	?	56.2µM	nt	i	79.4µM
CCCNc1c(N)n(-c2ccccc2)c(=O)[nH]c1=O	i	i	56.2µM	35.5µM	i	?
Cc1ccc(C)c(OCCCn2c(-c3ccc(Cl)cc3)nc3ccccc3c2=O)c1	nt	i	i	?	nt	i
CCOC(=O)c1cc(-c2ccc(OC)cc2)n[nH]1	nt	i	i	nt	i	i
COc1cc(/C=N/n2c(-c3cc(C)[nH]n3)n[nH]c2=S)cc(OC)c1O	i	?	?	5µM	i	3.5µM
CC1(C(=O)NS(=O)(=O)Cc2ccccc2C(F)(F)F)CCN1C(=O)Cc1cccs1 (centres undefined)	i	nt	nt	nt	i	nt
Cc1ccc(-n2nnnc2SCC(=O)N2Cc3ccccc3CC2C(=O)O)cc1 (centres undefined)	i	i	i	45µM	i	i
O=C(O)/C=C/c1ccc(OCc2cccc(F)c2)cc1	i	i	i	i	i	14µM
COc1cccc(N=CC=C2OC(C)(C)C(C)(C)O2)c1	i	i	i	35µM	i	i
Fc1ccc2[nH]c3c(c2c1)CN(C(=S)NCc1ccccc1)CC3	i	i	56µM	nt	i	?
CC(C)CNC(=O)C1(C)CCCCCN1C(=O)c1cc2ccccc2s1 (centres undefined)	i	nt	nt	nt	i	nt
CC(=O)Nc1cccc(NC(=O)c2ccc3[nH]c(C)c(C)c3c2)c1	i	?	i	i	i	i
O=C(CSc1nnc(SCc2cccc3ccccc23)s1)N=Nc1c(O)[nH]c2ccccc12	nt	nt	50.1µM	?	nt	nt
O=C(COC(=O)c1cc(Br)ccc1O)Nc1cc(S(=O)(=O)N2CCCC2)ccc1Cl	i	i	nt	i	i	i
COc1ccc(-c2[nH]ncc2CN2CCN(c3ccc(F)cc3)CC2)cc1	nt	i	?	50µM	i	i
COc1ccc(NC(=O)/C(C#N)=C/c2ccc(OCc3cc(=O)n4nc(C)sc4n3)cc2)cc1	nt	i	i	i	nt	i
